# DT40 TDP1 no CPT: qHTS for Inhibitors of human tyrosyl-DNA phosphodiesterase 1 (TDP1): qHTS in cells in absence of CPT. 420,000 tested, 15% active. Potency, µM (doses to about 46.2 µM), for inactives: at the top dose activity change, negative = growth inhibition, hits mostly inhibitors. AID 686978, 2013. DT40 Tdp1-/- hTDP1 cells, no CPT, ATP luminescence, 48 h; note: potency is the fitted concentration of half-maximal effect; nearly all actives have a fitted effect of over 55% in size
#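 No-CPT arm: Tdp1-/-;hTDP1 DT40 cells (400/well) plus compounds, incubated ≥48 hr at 37 °C. Readout CellTiter-Glo luminescence.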
# DT40 TDP1 CPT: qHTS for Inhibitors of human tyrosyl-DNA phosphodiesterase 1 (TDP1): qHTS in cells in presence of CPT; chicken DT40 Tdp1-/-;hTDP1 cells + 20 nM CPT, ATP luminescence, 48 h; 420,000 tested, 12% active; AID 686979, 2013; Potency, µM (top dose mostly 46.2 µM), without a hit: at the highest dose activity change, negative = growth inhibition, hits mostly inhibitors; note: potency is the fitted concentration of half-maximal effect; nearly all actives have a fitted effect of over 55% in size
#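 Cell growth measured by CellTiter-Glo luminescence after a minimum 48 h, 37 C compound exposure with 20 nM CPT in Tdp1-knockout DT40 cells stably expressing hTDP1, seeded 400/well; qHTS titration format.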
# HT1080-NT tox: qHTS for induction of synthetic lethality in tumor cells producing 2HG: qHTS for the HT-1080-NT fibrosarcoma cell line | HT-1080-NT fibrosarcoma viability, CellTiter-Glo ATP luminescence, 48 h | Potency, µM (series often up to 46.1 µM), inactives show at the highest dose activity, negative = less viability, usual class: cytotoxic | 360,000 tested, 1.6% active;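 note: NT is the 2HG producing partner of a matched IDH1 knockdown line; potency is the fitted concentration of half-maximal effect; 0% = DMSO-treated cells and -100% = media-only wells without cells; nearly all actives have a fitted effect of over 55% in size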
#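 Luminescent CellTiter-Glo readout after 48 hours of compound exposure at 37 degrees C defined viability of HT-1080-NT cells. Activity was normalized to DMSO wells and cell-free media wells; concentration-response curves were fitted and assigned curve classes.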
# ELG1 DNA repair: qHTS screen for small molecules that inhibit ELG1-dependent DNA repair in human embryonic kidney (HEK293T) cells expressing luciferase-tagged ELG1 | HEK293T ELG1-luciferase reporter, luminescence, 16 h; DNA damage induced by 5-fluorouridine | Potency, µM (highest dose often 46.1 µM), without a hit: at the highest dose activity change, negative = inhibition, usual class: inhibitors | 330,000 tested, 2.3% active | AID 504467, 2011; note: potency is the fitted concentration of half-maximal effect; nearly all actives have a fitted effect of over 55% in size
#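 Cells (2,000 per well) received 5-fluorouridine plus test compound or DMSO and were incubated 16 hr at 37 °C, 5% CO2. Luciferase activity was read by luminescence 30 min after ONE-Glo addition; signal suppression marked inhibition of damage-induced ELG1 function.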
# HT1080 IDH1KD tx: qHTS for induction of synthetic lethality in tumor cells producing 2HG: qHTS for the HT-1080-IDH1KD cell line; HT-1080 IDH1 knockdown viability, ATP luminescence, 48 h; Potency, µM (series often up to 46.1 µM), for inactives: at the top dose activity, negative = toxicity, actives largely listed as cytotoxic; 360,000 tested, 2% active; AID 686971, 2013;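 note: potency is the fitted concentration of half-maximal effect; 0% = DMSO wells and -100% = cell-free medium wells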
#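 Assay cells: HT-1080 with IDH1 knockdown, 750 per well, RPMI/5% FBS. Exposure: 48 h at 37 °C following 2 h pre-incubation. Read: CellTiter-Glo luminescence; fitted concentration-response, curve class assigned.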
# IL1B secr inh: qHTS for Inhibitors of Inflammasome Signaling: IL-1-beta AlphaLISA Primary Screen | THP-1 LPS/ATP IL-1B secretion, AlphaLISA, 16 h; hits give low values | activity change, % at 57.5 µM | 360,000 tested, 4.7% active; in the data active = activity change below about -50%; inconclusive = mostly about -30% to -49%
#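 Secreted IL-1B measured by AlphaLISA bead assay after 16 h compound exposure of THP-1 cells; compounds (final up to 57.5 uM) added 1 h before LPS (250 ng/mL) and ATP (1.25 mM) stimulation; lower signal means less secretion.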
# Starred values were filed as active, the others as inactive; u = inconclusive; x = not tested or not shown. Hits are enriched below; roughly 19% of the tested compounds scored in any of these assays. Unless noted, calls come from the whole dose curve; as a rule, active = well fitted curve in the direction sought with a large enough effect; inconclusive = small, poorly fitted or top-dose-only effect, or another doubt; inactive = no such curve, though single readings can be large; an effect the other way counts as inactive or inconclusive. Unless noted, % is set by controls: 0 for no effect and ±100 for the full control effect.
SMILES,DT40 TDP1 no CPT,DT40 TDP1 CPT,HT1080-NT tox,ELG1 DNA repair,HT1080 IDH1KD tx,IL1B secr inh
CCOc1ccc(-n2c(CC)nc3c(cnn3-c3ccc(Cl)cc3)c2=O)cc1,14.6µM*,16.4µM*,x,x,x,x
N#C/C(=C\c1ccccc1[N+](=O)[O-])c1nc(C2CC2)cs1,u,u,-8.2%,u,-24.2%,-78.3*
CCOc1cc(C(=S)N2CCCCC2)ccc1OS(=O)(=O)c1ccc(Br)cc1,18.4µM*,20.6µM*,-20.6%,-2.1%,-0.7%,-15.5
CCOCCCNC(=O)/C(C#N)=C/c1ccc(C(=O)OC)cc1,-19.4%,u,19.6%,10.9%,5.8%,-9.7
COc1ccc(Cn2ccc3nc(C)c(C(=O)N4CCN(c5ccccc5)CC4)cc3c2=O)cc1,-6.7%,2.9%,x,x,x,x
CCOc1ccc(N2CC(NC(=O)c3ccc4ccccc4c3)CC2=O)cc1 (stereo not given),u,u,-28.5%,9.1%,u,-7.2
CCOC(=O)c1cc2c(=O)n3cccc(C)c3nc2n(CC(C)C)c1=NC(=O)c1ccco1,20.6µM*,u,6.2%,13.4%,-15.6%,-4.3
COC(=O)[C@@]1(Cc2ccc(F)cc2)[C@H]2C(CC(=O)C(=O)N3CCCC3)C(=O)C[C@H]2CN1C(=O)c1ccccc1 (stereo not given in full),u,u,u,x,u,-70.4*
COc1ccc(NC(=O)C2CCCN(C(=O)Nc3ccc(F)cc3)C2)cc1 (stereo not given),-0.8%,6.8%,4.3%,-1.1%,-2.7%,-4.3
COc1ccc(/C=N/NC(=O)c2nnn(-c3nonc3N)c2-c2cccs2)c(OC)c1,11.4%,-2.0%,1.7%,8.4%,-0.1%,-7.7
COc1cnn(-c2ccc(C)cc2)c(=O)c1SCc1ccccc1,u,-29.1%,-3.8%,u,-3.7%,-26.4
Cc1cccc(C)c1-n1nnnc1C(c1ccnc2ccccc12)N(CCN(C)C)Cc1ccccc1 (stereo not given),u,u,20.6µM*,x,20.6µM*,u
COC(=O)c1ccc2c(=O)[nH]c(COC(=O)c3[nH]c(C)c(C(C)=O)c3C)nc2c1,16.4µM*,u,-11.8%,5.8µM*,-17.5%,32.1
COc1ccc(C)cc1S(=O)(=O)Nc1ccc2c(c1)N(C(C)=O)CCC2,16.4µM*,25.9µM*,2.1%,5.9%,-4.4%,11.4
COC(=O)c1ccc(NC(=O)C(=O)NCCc2csc3nc(-c4ccccc4F)nn23)cc1,-26.9%,-2.4%,x,x,x,x
Cc1nn(C)c2c1NC(=O)CS2,-7.4%,9.1%,-7.0%,x,-9.7%,2.5
O=C(COc1ccc(/C=N/NC(=O)C(=O)N2CCCCC2)cc1)Nc1ccccc1Cl,-25.9%,-29.6%,-0.9%,16.6%,1.3%,-22.4
COCCNC(=O)C1CCCN(C(=O)c2ccc(F)c(C)c2)CC1 (stereo not given),0.7%,-12.2%,1.8%,x,3.7%,-18.2
CC(=O)NC(Cc1cc(C)ccc1C)C(=O)N1CCN(C(=O)c2ccc([N+](=O)[O-])cc2)CC1 (stereo not given),-14.3%,38.3%,11.5%,-4.4%,-1.3%,17.3
COc1ccccc1C1C=C(c2ccc(Cl)cc2)Nc2nc(-c3ccc(Cl)cc3)nn21 (stereo not given),u,16.4µM*,x,x,x,x
CC(C)(C)OC(=O)N1CCC(c2c(C(=O)N3CCN(c4ncccn4)CC3)cnn2-c2ccc(F)cc2)CC1,-4.8%,-4.5%,x,x,x,x
O=C(CSc1ccc2ccccc2c1Br)Nc1cccc(S(=O)(=O)NC2=NCCCCC2)c1,u,-28.2%,18.4µM*,u,16.4µM*,-22.4
COCCNC(=S)NNc1ccccc1[N+](=O)[O-],4.0%,1.7%,-0.9%,-5.4%,-0.6%,-8.4
CCCCCCCSc1nnc(N)s1,-0.7%,-0.1%,-14.8%,u,-4.0%,x
CSc1nnc2c3ccccc3n(CCc3ccccc3)c2n1,16.4µM*,7.31µM*,-16.0%,-5.7%,u,0.0
SMILES,DT40 TDP1 no CPT,DT40 TDP1 CPT,HT1080-NT tox,ELG1 DNA repair,HT1080 IDH1KD tx,IL1B secr inh
COCCN(Cc1ccco1)C(=O)C1CCCN(c2ncnc3c2nc2n3CCCCC2)C1 (stereo not given),u,u,-1.9%,-22.3%,-10.6%,40.9
O=C(CNC(=O)C(c1ccccc1)c1ccccc1)N/N=C/c1ccc(O)cc1O,6.51µM*,5.8µM*,u,u,7.31µM*,233.8
Cc1ccc(Cl)cc1-c1cc(C(=O)N2CCN(c3ccncc3)CC2)[nH]n1,u,u,-11.7%,x,-4.0%,u
O=C(c1cccc(N2C(=O)C3C4C=CC(C4)C3C2=O)c1)N1CCN(c2ccccc2Cl)CC1 (stereo not given),20.6µM*,u,-5.1%,0.8%,-8.9%,-19.1
O=C(O)c1ccc(-c2ccc(/C=N/Nc3ccc([N+](=O)[O-])cc3)o2)cc1,-25.6%,u,-28.1%,17.9%,-27.2%,5.2
CCOC(=O)c1c(NC(=O)CN(CC)CC)sc2c1CCN(C(=O)OCC)C2,25.9µM*,u,u,u,u,u
O=C(CNc1cc(S(=O)(=O)N2CCOCC2)ccc1N1CCCC1)Nc1ccc(Cl)cc1F,13µM*,u,1.0%,x,6.7%,u
COc1cc(C(C)=O)ccc1OCC(=O)N1CCc2ccccc2C1,-10.6%,7.2%,19.9%,15.4%,14.1%,-13.2
Cc1cc(C)c(C#N)c(SCc2ccccc2[N+](=O)[O-])n1,u,-0.5%,6.9%,-0.8%,8.6%,0.0
CC1CC(C)CN(C(=O)COC(=O)c2ccc3ccccc3n2)C1 (stereo not given),1.7%,-7.5%,13.2%,22.9%,15.2%,42.1
CCOc1ccc(Br)cc1C1=NN(C(C)=O)C(c2ccc([N+](=O)[O-])s2)O1 (stereo not given),8.2µM*,18.4µM*,23.1µM*,1.5%,u,-26.1
COc1cc(CNc2nc3ccccc3[nH]2)cc(OC)c1OC,u,-17.7%,3.1%,-1.2%,3.1%,10.8
CC(=O)c1ccc(NC(=O)Nc2sc3nc4n(c(=O)c3c2C)CCC(C)CC4)cc1 (stereo not given),8.2µM*,5.8µM*,x,x,x,x
O=C1c2ccccc2C(Nc2ccccc2)N1c1ccc(Cl)cn1 (stereo not given),u,u,-6.2%,1.0%,6.4%,30.3
O=C(Nc1ccccc1C(=O)OCc1cc(=O)n2ccsc2n1)c1cccc(F)c1,11.6µM*,18.4µM*,x,x,x,x
CSc1ccc(CCNC(=O)CCc2nnc3ccc(N4CCC5(CC4)OCCO5)nn23)cc1,-21.5%,-2.3%,-2.3%,9.2µM*,-3.6%,0.0
